Test results: the supplement of paper PMC8975748
Where a name gives a salt, the structure may show the parent alone.

test system: Saccharomyces cerevisiae BY4741 SeMeCo community; assay: z-score of subpopulation abundance vs DMSO median, subpopulation auxotrophic for HUM; higher = larger share of this subpopulation than in DMSO controls; conditions: 10 µM; 24 h; SM minimal medium; subpopulation (auxotrophy): HUM
Procedure: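 Fluorescent four-plasmid SeMeCo (self-establishing metabolically cooperating S. cerevisiae BY4741 community; plasmids pH-mRuby2, pL-mWasabi, pU-eCFP, pM-TagRFP657) was grown 24 h in minimal SM medium with each Selleck FDA-approved drug at 10 µM in 384-well plates. Cells were fixed and imaged by high-content confocal microscopy. For each auxotrophic subpopulation (and the prototroph), a z-score gives the deviation from the DMSO vehicle-control population median.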

Row | Compound | z-score of subpopulation abundance
1 | CCOC(=O)Nc1ccc(NCc2ccc(F)cc2)cc1N [Retigabine 2HCl] | 0.72
2 | CC(C)(O)C(Cl)(Cl)Cl [Chlorobutanol] | -0.45
3 | CC(NC(C)(C)C)C(=O)c1cccc(Cl)c1 (stereo not given) [Amfebutamone (Bupropion) HCl] | -0.74
4 | C=CN1CCCC1=O.II [Povidone iodine] | 1.77
5 | Nc1ccncc1 [4-Aminopyridine] | -0.37
6 | CC[C@@]1(O)C(=O)OCc2c1cc1n(c2=O)Cc2cc3ccccc3nc2-1 [Camptothecin] | -0.54
7 | O=[N+]([O-])C(Br)(CO)CO [Bronopol] | -0.53
8 | COc1ccc2[nH]cc(CCN)c2c1 [5-Methoxytryptamine] | 0.46
9 | Cc1cc(C(C#N)c2ccc(Cl)cc2)c(Cl)cc1NC(=O)c1cc(I)cc(I)c1O (stereo not given) [Closantel] | 0.04
10 | Cc1cc(O)ccc1Cl [Chlorocresol] | -0.26
11 | CCN(C)C(=O)Oc1cccc([C@H](C)N(C)C)c1 [Rivastigmine] | 0.66
12 | CC(C)=CCOc1c2occc2cc2ccc(=O)oc12 [Imperatorin] | -1.03
13 | CN1[C@@H]2CC[C@H]1C[C@@H](OC(=O)[C@H](CO)c1ccccc1)C2 [Hyoscyamine] | -0.99
14 | Nc1nc(N)nc(NC2CC2)n1 [Cyromazine] | -0.23
15 | CN(C)[C@@H]1C(=O)C(C(N)=O)=C(O)[C@@]2(O)C(=O)C3=C(O)c4c(O)cccc4[C@@](C)(O)[C@H]3C[C@@H]12 [Tetracycline HCl] | 0.07
16 | COc1ccc(C(CN(C)C)C2(O)CCCCC2)cc1 (stereo not given) [Venlafaxine HCl] | 0.07
17 | CC[C@@H](C(N)=O)N1CCCC1=O [Levetiracetam] | -0.12
18 | CCC1=C[C@H]2CN3CCc4c([nH]c5ccccc45)[C@](C(=O)OC)(C2)[C@H]13 [Catharanthine] | 0.29
19 | O=c1cccc2n1C[C@@H]1CNC[C@H]2C1 [Cytisine] | -0.61
20 | CC[N+](C)(CC)CCOC(=O)C(O)(c1ccccc1)c1ccccc1 [Methylbenactyzine Bromide] | -0.8

Row | Compound | z-score of subpopulation abundance
21 | Oc1cccc2cccnc12 [8-Hydroxyquinoline] | -0.54
22 | CCCN1C[C@H](CSC)C[C@@H]2c3cccc4[nH]cc(c34)C[C@H]21 [Pergolide Mesylate] | -0.74
23 | C=CC[C@]1(O)CC[C@H]2[C@@H]3CCC4=CC(=O)CCC4=C3C=C[C@@]21C [Altrenogest] | -0.44
24 | CN[C@@H]1[C@@H](O)[C@@H](O[C@@H]2[C@@H](O)[C@H](O[C@H]3O[C@H]([C@@H](C)O)[C@@H](O)[C@H](O)[C@H]3N)[C@@H](N)C[C@H]2N)OC[C@]1(C)O [Geneticin (G418 Sulfate)] | -0.88
25 | C=CCN1C[C@H](C(=O)N(CCCN(C)C)C(=O)NCC)C[C@@H]2c3cccc4[nH]cc(c34)C[C@H]21 [Cabergoline] | -0.37
26 | C=C(C)[C@H]1Cc2c(ccc3c2O[C@@H]2COc4cc(OC)c(OC)cc4[C@@H]2C3=O)O1 [Rotenone (Barbasco)] | 0.94
27 | CCCCCCCCCCCCCCCC[n+]1ccccc1 [Cetylpyridinium Chloride] | 20.2
28 | COc1ccc2c3c([nH]c2c1)C(C)=NCC3 [Harmaline] | -6.26
29 | CC(=O)OCC1=C(C(=O)O)N2C(=O)C(N)C2SC1 (stereo not given) [7-Aminocephalosporanic acid] | 0.03
30 | C#C[C@]1(O)C=C[C@H]2[C@@H]3CCC4=CC(=O)CC[C@@H]4[C@H]3CC[C@@]21CC [Gestodene] | -0.17
31 | C[C@@H]1O[C@@H](O[C@H]2C[C@@H](O)[C@]3(CO)[C@H]4[C@H](O)C[C@]5(C)[C@@H](C6=CC(=O)OC6)CC[C@]5(O)[C@@H]4CC[C@]3(O)C2)[C@H](O)[C@H](O)[C@H]1O [Ouabain] | -0.49
32 | NCC(O)c1ccc(O)cc1 (racemic) [(+,-)-Octopamine HCl] | -0.21
33 | CN1[C@@H]2C[C@@H](OC(=O)[C@H](CO)c3ccccc3)C[C@H]1[C@@H]1O[C@@H]12 [Scopolamine HBr trihydrate] | -0.05
34 | CCN(CC)CCOC(=O)C(O)(c1ccccc1)c1ccccc1 [Benactyzine hydrochloride] | 0.98
35 | Cn1cc(C2=C(c3cn(C4CCN(Cc5ccccn5)CC4)c4ccccc34)C(=O)NC2=O)c2ccccc21 | -0.32
36 | CN1[C@@H]2C[C@@H](OC(=O)[C@H](CO)c3ccccc3)C[C@H]1[C@@H]1O[C@@H]12 [Scopolamine HBr] | -0.97
37 | C[N+]12CCC(CC1)C(OC(=O)C(O)(c1ccccc1)c1ccccc1)C2 (stereo not given) [Clidinium Bromide] | -0.01
38 | C=C[C@H]1CN2CC[C@H]1C[C@H]2[C@H](O)c1ccnc2ccccc12 [Cinchonidine] | 0.48
39 | C[N+]1(C)[C@@H]2C[C@@H](OC(=O)[C@H](CO)c3ccccc3)C[C@H]1[C@@H]1O[C@@H]12 [Methscopolamine] | 0.63
40 | NCCc1c[nH]c2ccc(O)cc12 [Serotonin HCl] | 0.18
